The panel holds about 79,000 compounds, 15% with a hit somewhere; the sample as a whole holds those more often. Calls of active or inactive are those of the source. Rule as the data show it: active = growth inhibition above about 70%; inactive = the rest.
How the values were obtained:
[1] = NCI Yeast Anticancer Drug Screen. Data for the rad52 strain (AID 147);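 also: 0% = growth of vehicle-treated control cultures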; settings: S. cerevisiae rad52 mutant growth inhibition, stronger effect = higher value
How it was run: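 Genetically altered yeast (DNA damage repair defect) treated with compound; inhibition calculated relative to vehicle.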

[2] = NCI Yeast Anticancer Drug Screen. Data for the wt1 strain (AID 149);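 also: 0% = growth of vehicle-treated wt1 cultures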; settings: S. cerevisiae wt1 strain (SPY 50644) growth inhibition, stronger effect = higher value
How it was run: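 Readout: yeast growth inhibition, normalised to vehicle controls, in the wt1 strain exposed to test compounds.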

[3] = NCI Yeast Anticancer Drug Screen. Data for the rad50EPP+ strain (AID 151);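 also: 0% = growth of vehicle-treated control cultures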; settings: S. cerevisiae rad50 mutant strain, stronger effect = higher value
How it was run: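 Strain rad50EPP+; compound exposure; % growth inhibition vs vehicle.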

[4] = NCI Yeast Anticancer Drug Screen. Data for the mgt1 strain (AID 153); settings: S. cerevisiae mgt1 mutant growth inhibition, stronger effect = higher value
How it was run: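 Read-out: yeast growth inhibition vs vehicle control. Strain mgt1, drawn from a panel altered in DNA damage repair or cell cycle control.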

[5] = NCI Yeast Anticancer Drug Screen. Data for the rad50 strain (AID 155);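 also: 0% = growth of vehicle-only cultures of the same strain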; settings: S. cerevisiae rad50 strain growth inhibition, stronger effect = higher value
How it was run: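 Compounds were tested on a yeast strain with an engineered DNA damage repair alteration; the reported value is growth inhibition normalised to vehicle treatment.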

[6] = NCI Yeast Anticancer Drug Screen. Data for the mec2-1 strain (AID 157); settings: S. cerevisiae mec2-1 strain, stronger effect = higher value
How it was run: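 Cells of the genetically defined mec2-1 yeast strain are incubated with test compound. Inhibition of growth is calculated against vehicle-treated controls.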

[7] = NCI Yeast Anticancer Drug Screen. Data for the rad14 strain (AID 159);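 also: 0% = growth of vehicle-treated control cultures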; settings: S. cerevisiae rad14 strain growth inhibition, stronger effect = higher value
How it was run: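 Compound-treated yeast with a defined DNA-repair lesion; growth inhibition normalised to vehicle-treated cultures.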

[8] = NCI Yeast Anticancer Drug Screen. Data for the sgs1 mgt1 strain (AID 161);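 also: 0% = growth of cultures given vehicle only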; settings: S. cerevisiae sgs1 mgt1 strain, stronger effect = higher value
How it was run: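 Read-out: growth inhibition vs vehicle controls. Cells: mutant yeast strain deficient in DNA damage repair.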

[9] = NCI Yeast Anticancer Drug Screen. Data for the CLN2oe strain (AID 163);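 also: 0% = growth of vehicle-only control cultures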; settings: S. cerevisiae CLN2oe strain, stronger effect = higher value
How it was run: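 Strain altered in cell-cycle control, incubated with compound; growth compared to solvent-treated controls.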

[10] = NCI Yeast Anticancer Drug Screen. Data for the cln2 rad14 strain (AID 165);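 also: 0% = growth equal to vehicle treated cultures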; settings: S. cerevisiae cln2 rad14 strain, stronger effect = higher value
How it was run: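 The screen exposed genetically defined yeast (cln2 rad14) to test compounds and scored growth inhibition relative to vehicle-treated controls.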

[11] = NCI Yeast Anticancer Drug Screen. Data for the bub3 strain (AID 167); settings: S. cerevisiae bub3 mutant strain, stronger effect = higher value
How it was run: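 Growth of a checkpoint-deficient yeast mutant is measured after compound exposure. Values represent inhibition relative to vehicle.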

[12] = NCI Yeast Anticancer Drug Screen. Data for the wt2 strain (AID 169);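 also: 0% = growth of vehicle-treated yeast cultures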; settings: S. cerevisiae wt2 strain growth inhibition, stronger effect = higher value
How it was run: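 Steps: yeast strain treated with compound; growth recorded; inhibition calculated relative to cultures given vehicle alone.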

[13] = NCI Yeast Anticancer Drug Screen. Data for the mlh1 strain (AID 171);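 also: 0% = growth of vehicle-treated control cultures of the same strain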; settings: S. cerevisiae mlh1 strain growth inhibition, stronger effect = higher value
How it was run: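 Yeast screen: mutant strain plus compound, growth scored against vehicle control wells.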

[14] = NCI Yeast Anticancer Drug Screen. Data for the sgs1 strain (AID 173);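 also: 0% = growth of vehicle-only control cultures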; settings: S. cerevisiae sgs1 mutant, stronger effect = higher value
How it was run: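 Inhibition of yeast growth served as the measure. The mutant strain was treated with each compound, and growth was normalised to cultures receiving vehicle alone.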

[15] = NCI Yeast Anticancer Drug Screen. Data for the mlh1 rad18 strain (AID 175); settings: S. cerevisiae mlh1 rad18 strain growth inhibition, stronger effect = higher value
How it was run: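 Compound-treated yeast growth, normalised to vehicle controls. Strain bears defined DNA repair mutations.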

[16] = NCI Yeast Anticancer Drug Screen. Data for the rad18 strain (AID 177); settings: S. cerevisiae rad18 mutant growth inhibition, stronger effect = higher value
How it was run: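 Inhibition values reflect reduced yeast growth compared with vehicle-treated controls, using a strain engineered with a DNA damage repair defect.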

[17] = at 5.0 µM (retest, dose inferred, filed as 0.5)
[18] = at 50.0 µM (retest, dose inferred, filed as 5.0)

Measured: growth inhibition

O=C(O)C1CCCCC1c1c2ccc(=O)cc-2oc2cc(O)ccc12 (stereo not drawn)
inactive: [1]; at 1.2 µM 2% | [1]; at 3.7 µM -3% | [1]; at 11.0 µM 1% | [1]; at 33.0 µM 39% | [2]; at 1.2 µM -24% | [2]; at 3.7 µM -19% | [2]; at 11.0 µM -21% | [2]; at 33.0 µM 12% | [3]; at 1.2 µM 11% | [3]; at 3.7 µM 16% | [3]; at 11.0 µM 16% | [3]; at 33.0 µM 22% | [3]; at 100.0 µM 38% | [4]; at 1.2 µM 15% | [4]; at 3.7 µM 16% | [4]; at 11.0 µM 21% | [4]; at 33.0 µM 46% | [5]; at 1.2 µM 16% | [5]; at 3.7 µM 19% | [5]; [17] 52% | [5]; at 11.0 µM 9% | [5]; at 33.0 µM 28% | [6]; at 1.2 µM -3% | [6]; at 3.7 µM -1% | [6]; [17] 59% | [6]; at 11.0 µM 3% | [6]; at 33.0 µM 17% | [7]; at 1.2 µM -21% | [7]; at 3.7 µM -20% | [7]; at 11.0 µM -18% | [7]; at 33.0 µM 0% | [8]; [17] 10% | [9]; at 1.2 µM 13% | [9]; at 3.7 µM 14% | [9]; at 11.0 µM 12% | [9]; at 33.0 µM 37% | [10]; [17] 43% | [11]; at 1.2 µM 14% | [11]; at 3.7 µM 22% | [11]; [17] 44% | [11]; at 11.0 µM 27% | [11]; at 33.0 µM 55% | [12]; at 1.2 µM -20% | [12]; at 3.7 µM -18% | [12]; at 11.0 µM -7% | [12]; at 33.0 µM 15% | [13]; at 1.2 µM -26% | [13]; at 3.7 µM -21% | [13]; at 11.0 µM -16% | [13]; at 33.0 µM -1% | [14]; at 1.2 µM -17% | [14]; at 3.7 µM -15% | [14]; at 11.0 µM -15% | [14]; at 33.0 µM 13% | [15]; [17] 47% | [16]; at 1.2 µM -12% | [16]; at 3.7 µM -18% | [16]; at 11.0 µM -3% | [16]; at 33.0 µM 25%
active: [1]; at 100.0 µM 93% | [2]; at 100.0 µM 91% | [4]; at 100.0 µM 95% | [5]; [18] 95% | [5]; at 50.0 µM 86.3% | [5]; at 100.0 µM 90% | [6]; [18] 94% | [6]; at 50.0 µM 86.8% | [6]; at 100.0 µM 92% | [7]; at 100.0 µM 92% | [8]; [18] 77% | [8]; at 50.0 µM 89.5% | [9]; at 100.0 µM 94% | [10]; [18] 87% | [10]; at 50.0 µM 86.4% | [11]; [18] 88% | [11]; at 50.0 µM 86.7% | [11]; at 100.0 µM 92% | [12]; at 100.0 µM 94% | [13]; at 100.0 µM 86% | [14]; at 100.0 µM 91% | [15]; [18] 93% | [15]; at 50.0 µM 81.5% | [16]; at 100.0 µM 93%
